# From the supplement of paper PMC10338343
# ± gives the standard deviation.
# How the values were obtained:
# [1] = test system: MILI (PIWIL2) piRISC loaded with L1MC piRNA (26 nt); test: pre-steady-state target cleavage rate (min^-1); guide: L1MC piRNA 5'p-UAACUAAAUACUAUGCAAGCUGUAGG; higher = faster piRNA-guided slicing of the target
# Summary of the method: (§1)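 The pre-steady-state cleavage rate came from a burst-and-steady-state fit to pooled data from three Cleave-'n-Seq trials, in which uncleaved targets were sequenced and normalised to depth and to weakly complementary targets. Each reaction held 0.1 nM transcribed, DNA-blocked target RNA library and 1 nM active affinity-purified piRISC carrying one synthetic guide, with or without 500 nM GTSF1 partner protein, in HEPES–potassium acetate buffer at 33 °C for 0–8 or 0–960 min. k3 was capped at 0.0001 min^-1.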
# [2] = test system: EfPiwi piRISC loaded with L1MC piRNA (26 nt); test: pre-steady-state target cleavage rate (min^-1); auxiliary factor: 500 nM Ephydatia muelleri Gtsf1; guide: L1MC piRNA 5'p-UAACUAAAUACUAUGCAAGCUGUAGG; MIWI and MILI are mouse PIWI proteins and EfPiwi is from a freshwater sponge; tags in brackets are library labels; higher = faster piRNA-guided slicing of the target
# Summary of the method: as §1
# [3] = auxiliary factor: 500 nM mouse GTSF1
# [4] = auxiliary factor: none (no GTSF1)
Sequence,"pre-steady-state target cleavage rate [1, 3]","pre-steady-state target cleavage rate [1, 4]",pre-steady-state target cleavage rate [2]
UCCUGGUACAGCAUGCAUAGUAUUAAGUUA,0.292 ± 0.06,0.0046 ± 0.003,0.00442 ± 0.002
UCCUGCUACACGAUGCAUAGUAUUUAGUAA,0.257 ± 0.032,0.00703 ± 0.0026,0.00352 ± 0.0024
UCCUGGAAGAGCUUGCAUAGUAUUUUGUUA,0.21 ± 0.037,0.00584 ± 0.0025,0.00497 ± 0.0026
UCCUGGUACAGCUUGCAUAGUAUUUUGUUA,0.118 ± 0.024,0.00398 ± 0.0037,0.00618 ± 0.003
UCCUGGAUCAGCUUCCAAAGUAUUUAGUUA,0.0704 ± 0.0082,0.00341 ± 0.0024,0.00404 ± 0.0027
UCCUGGUACAGCAAGCAUAGUAUUUAGUUA,0.232 ± 0.018,0.00852 ± 0.0027,0.00653 ± 0.0021
UCCUGGAACAGGUUGCAUAGUAUUUAGUUA,0.308 ± 0.018,0.0111 ± 0.0022,0.0388 ± 0.0088
UCCUGCUAGAGCUUGCAUUGUAUUUAGUUA,0.219 ± 0.018,0.0097 ± 0.0023,0.00751 ± 0.0022
UCCUGGAACAGCUUGCAUACUAUUUAGUUA,0.0842 ± 0.014,0.00298 ± 0.0025,0.00571 ± 0.0014
UCCUGGAUGAGCUGUGCAUAGUAUUUAGUUA,0.191 ± 0.013,0.0151 ± 0.0044,0.0255 ± 0.0063
UCCUGGAUGACGCUUGCAUAGUAUUUAGUUA,0.211 ± 0.022,0.00493 ± 0.0037,0.0537 ± 0.014
UCCUGGUACAGCUUGCAUAGUAUUUUAGUUA,0.183 ± 0.021,0.0144 ± 0.0062,0.00849 ± 0.0042
UCCUGGAUCGGCUUGCAUAGUAUUUAGUUA,0.261 ± 0.016,0.0131 ± 0.0022,0.0523 ± 0.0092
UCCUGGUACAGGAUGCAUAGUAUUUAGUUA,0.215 ± 0.021,0.0111 ± 0.0037,0.00598 ± 0.003
UCCUGCUAGAGCAUGCAUAGUAUUUAGUUA,0.226 ± 0.018,0.00708 ± 0.0024,0.00618 ± 0.0015
UCCUGCUACAGGUUGCAUAGUAAUUAGUUA,0.216 ± 0.032,0.00697 ± 0.0026,0.00595 ± 0.0019
UCCUGGAUGUCCUCUGCAUAGUAUUUAGUUA,0.0405 ± 0.0082,0.00562 ± 0.0033,0.00412 ± 0.003
UCCUCCAACAGCUUGCAUAGUAUUUAGUAA,0.232 ± 0.02,0.00476 ± 0.0022,0.00668 ± 0.0028
UCCUCCUACAGCUUGCAUAGUAUUUAAUUA,0.11 ± 0.019,0.00326 ± 0.0027,0.00331 ± 0.003
UCCUGGAACAGCUUGCAUAGUACUUUAGUUA,0.168 ± 0.015,0.00486 ± 0.0022,0.00922 ± 0.0033
UCCUGGUACAGCAUGCAUAGUUUUUAGUUA,0.038 ± 0.015,0.00749 ± 0.0033,0.0046 ± 0.0027
UCCUGGAUCUGCUUGCAUAGUAAUUAGUUA,0.2 ± 0.017,0.00416 ± 0.0027,0.0152 ± 0.005
UCCUCCUUCAGCUUGCAAAGUAUUUAGUUA,0.162 ± 0.015,0.00632 ± 0.0021,0.0828 ± 0.021
UCCUGCUACAGCUUGCUAAGUAUUUAGUUA,0.176 ± 0.018,0.00399 ± 0.0022,0.00353 ± 0.0029

Sequence,"pre-steady-state target cleavage rate [1, 3]","pre-steady-state target cleavage rate [1, 4]",pre-steady-state target cleavage rate [2]
UCCUCCUACAGCUUUGCAUAGUAUUUAGUUA,0.291 ± 0.017,0.00758 ± 0.0021,0.123 ± 0.036
UCCUGCUACAGCAUGGAUAGUAUUUAGUUA,0.257 ± 0.021,0.00639 ± 0.0031,0.00804 ± 0.0023
UCCUCGUACAGCUUGCAUAGUUUUUAGUUA,0.0651 ± 0.008,0.00493 ± 0.0018,0.0267 ± 0.0072
UCCUGGAUGAGCCUUGCAUAGUAUUUAGUUA,0.16 ± 0.02,0.0071 ± 0.0027,0.00885 ± 0.0032
UCCUGGAUGAGCUUGCAUAGUAUUUAGAUA,0.135 ± 0.031,0.00291 ± 0.0024,0.00326 ± 0.0019
UCCUCCAACACCUUGCAUAGUAUUUAGUUA,0.192 ± 0.022,0.00554 ± 0.0024,0.00954 ± 0.0038
UCCUGGUACAGCUUGCAUAGUAUUUAGUCUA,0.0602 ± 0.024,0.00783 ± 0.0041,0.00521 ± 0.0031
UCCUGGUAUCAGCUUGCAUAGUAUUUAGUUA,0.252 ± 0.026,0.0221 ± 0.0059,0.0704 ± 0.018
UCCUGGAUGAGCUCUGCAUAGUAUUUAGUUA,0.171 ± 0.01,0.0111 ± 0.0033,0.00721 ± 0.0028
UCCUGGAUCAGGUUGGAUAGUAUUUAGUUA,0.164 ± 0.013,0.0112 ± 0.0027,0.00425 ± 0.003
UCCUGGUACAGCCUUGCAUAGUAUUUAGUUA,0.198 ± 0.02,0.0147 ± 0.0051,0.0209 ± 0.0073
UCCUGCUACAGCUUGGAUAGUUUUUAGUUA,0.0668 ± 0.012,0.00289 ± 0.0027,0.0172 ± 0.0039
UCCUCCUACAGGUUGCAUAGUAUUAAGUUA,0.212 ± 0.027,0.00545 ± 0.0022,0.00576 ± 0.0023
UCCUCCAACAGGUUGCAUAGUAUUUAGUUA,0.28 ± 0.011,0.00862 ± 0.0019,0.0491 ± 0.011
UCCUGGAACAUCUUGCAUAGUAUUUAGUUA,0.244 ± 0.013,0.0108 ± 0.0028,0.0653 ± 0.016
UCCUGGAUCAGCUUGCAUAGUAUUUAGUCA,0.285 ± 0.019,0.0107 ± 0.0027,0.0102 ± 0.0044
UCCUCCUACAGCAUGCAUAGUAUUUUGUUA,0.143 ± 0.02,0.00296 ± 0.0027,0.00297 ± 0.0021
UCCUCCUACAGCUGUGCAUAGUAUUUAGUUA,0.321 ± 0.017,0.00714 ± 0.0025,0.0425 ± 0.015
UCCUGGAACAGCUUGCAUAGUAGUUUAGUUA,0.175 ± 0.013,0.00337 ± 0.0031,0.0047 ± 0.0024
UCCUGGAUCACCUAGCAUAGUAUUUAGUUA,0.17 ± 0.025,0.00435 ± 0.0029,0.00614 ± 0.004
UCCUCGUAGAGCUUGCAUAGUAUUUAGUUA,0.266 ± 0.012,0.00554 ± 0.0023,0.0385 ± 0.0086
UCCUGGAUCAGCUAGCAAAGUAUUUAGUUA,0.0976 ± 0.012,0.00566 ± 0.0019,0.00308 ± 0.0029
UCCUGCUAGACCUUGCAUAGUAUUUAGUUA,0.171 ± 0.02,0.00811 ± 0.0031,0.00526 ± 0.0023
